Rows were chosen to be rich in hits. Some 4% of all compounds tested hit in one or more screens of this group.
aDG glyco act – alpha-DG glycosylation activation; Pro5-aDG cells, alpha-DG glycosylation AlphaScreen (IIH6); 0% Pro5, 100% B10-LARGE cell signal; AID 624168; hit rate 0.22% among 360,000; activation, % at 10 µM;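 active means activation of at least 8% versus controls, or a plate z-score of at least 8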;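 further: Pro5 are CHO cells carrying HIG-tagged alpha-DG that lacks glycosylation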
ADAM10 inh – inhibits human ADAM10; O14672; recombinant ADAM10, EDANS/DABCYL FRET peptide cleavage, 3 h; inhibition, % at 7 µM; hit rate 0.62% among 370,000; AID 720582;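 active means inhibition above a per-campaign cutoff equal to the mean of compounds falling between control-based bounds plus 3 SD, cut at about 20% in these data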;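 further: 0% = DMSO wells while the 100% control is not disclosed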
Target sequence (O14672 214-748 limits assumed): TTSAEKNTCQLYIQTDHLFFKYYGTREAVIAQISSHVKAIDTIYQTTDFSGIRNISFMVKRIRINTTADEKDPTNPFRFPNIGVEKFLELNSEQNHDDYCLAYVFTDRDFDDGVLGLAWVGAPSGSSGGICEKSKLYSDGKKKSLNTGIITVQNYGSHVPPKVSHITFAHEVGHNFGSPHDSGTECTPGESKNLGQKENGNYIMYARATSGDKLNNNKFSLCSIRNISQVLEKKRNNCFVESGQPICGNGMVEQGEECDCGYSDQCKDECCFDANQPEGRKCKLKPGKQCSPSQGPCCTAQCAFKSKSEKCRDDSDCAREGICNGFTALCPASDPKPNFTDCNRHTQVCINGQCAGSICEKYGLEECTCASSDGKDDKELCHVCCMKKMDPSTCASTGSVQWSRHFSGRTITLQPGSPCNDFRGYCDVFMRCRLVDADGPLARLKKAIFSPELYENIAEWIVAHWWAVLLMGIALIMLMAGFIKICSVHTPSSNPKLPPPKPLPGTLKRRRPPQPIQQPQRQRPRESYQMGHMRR
GRIN3A LBD mod – modulates the human NR3A ligand-binding domain; Tm shift relative to glycine control, % at 25 µM; hit rate 2.5% among 340,000; NR3A LBD differential scanning fluorimetry, Tm shift; 0% = protein alone, 100% = glycine-bound protein;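 active means melting temperature shift of at least 10% of the positive control shift, at one fixed dose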
ADAM17 inh – inhibits human ADAM17 | P78536 | recombinant ADAM17, EDANS/DABCYL FRET peptide cleavage | hit rate 0.83% among 370,000 | inhibition, % at 6.95 µM;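 active means inhibition above the mean of compounds lying between control limits plus 3 SD, set per campaign, cut at about 8.5% in these data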;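 further: 0% = DMSO-only wells as the low control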
FAS-TE inh – FAS thioesterase (human) inhibition | recombinant FAS-TE, OMFH fluorogenic substrate, fluorescence endpoint | inhibition, % at 15 µM | hit rate 0.67% among 360,000;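 active means compounds whose normalised, plate-corrected inhibition of enzyme fluorescence in the single-dose primary screen is 50% or more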;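 further: 0% = DMSO with enzyme and 100% = substrate without enzyme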
Active calls of the source: *; x = not tested or not shown.

SMILES	aDG glyco act	ADAM10 inh	GRIN3A LBD mod	ADAM17 inh	FAS-TE inh
S=C(NCCN1CCOCC1)Nc1ccc(Cl)cc1Cl	0	-4	12*	3	-10
COc1ccc(CNC(=O)C(c2ccncc2)N(C(=O)Cc2cccs2)c2ccccc2)cc1 (configuration not stated)	0	4	-1	0	0
Cc1ccc2nc(-c3ccc(SCC(=O)Nc4ccc5c(c4)OCCO5)nc3)[nH]c2c1	0	-138	26*	-57	-3
Cc1cc(C(=O)NCC(=O)OCC(=O)N(C)C2CCCCC2)ccc1[N+](=O)[O-]	0	1	3	0	-6
O=C(NNC(=O)c1ccc2ccccc2c1)c1cccc(Cl)c1	0	-5	4	-2	-4
Cc1ccc(OCC(=O)NNC(=O)c2ccoc2C)c(Br)c1	0	2	-3	-2	-1
CCN(CC)S(=O)(=O)c1ccc2oc(C(=O)NCCN3CCOCC3)c(C)c2c1	0	-7	58*	-2	-5
CCC(=O)Nc1nc(C)c(-c2csc(Nc3ccccn3)n2)s1	0	-18	25*	-9	12
CCOc1ccc(NC(=O)CN(C)C(=O)c2cn(-c3ccccc3)nc2-c2cccs2)cc1OCC	0	13	-1	5	12
Fc1ccc(NCc2nnc(SCc3ccccc3)o2)cc1	0	5	0	-5	7
O=C(Nc1cccc(O)c1)c1ccc(Br)cc1	0	2	5	-2	-4
COc1ccc(COc2ccc3c(C)cc(=O)oc3c2)cc1	0	-43	4	-21	29
COc1ccc(OC)c(NC(=O)COC(=O)CCS(=O)(=O)c2ccc(Cl)cc2)c1	0	11	4	0	-3
CCO[C@@H]1OC(C(N)=O)=C[C@H](c2cn(C(C)=O)c3ccccc23)[C@H]1CCCO	0	5	-1	-4	-10
Cc1ccsc1/C=N/NC(=S)NCCc1ccccc1	0	-6	-1	-1	12
CCN(CC)S(=O)(=O)c1ccc(C)c(N=C=S)c1	1	-3	1	-5	-2
O=C(N/N=C/c1c(O)ccc2ccccc12)c1cccc(C(F)(F)F)c1	1	-6	21*	0	26
CCCCOc1cccc(-c2cc(C(=O)NNC(=S)NCC)c3ccccc3n2)c1	0	-39	11*	-15	74*
N#C/C(=C\c1ccccc1[N+](=O)[O-])c1nc(C2CC2)cs1	0	2	16*	4	24
CN1CCN(c2nc(C#N)cc(-c3ccccc3)n2)CC1	0	-36	11*	-17	-3
O=[N+]([O-])c1cccc(-n2cc3ccc([N+](=O)[O-])cc3n2)c1	0	-2	14*	-8	5
Fc1ccccc1NC(=S)Nc1ccc(Br)cc1	0	4	25*	-5	5
O=C(COC(=O)c1c2c(nc3ccccc13)/C(=C/c1cccc([N+](=O)[O-])c1)CCC2)NC1CCS(=O)(=O)C1 (configuration not stated)	0	14	11*	6	14
Cc1ccccc1NCC(=O)N/N=C\C=C\c1cccc([N+](=O)[O-])c1	0	9	15*	0	20
COc1ccc(/C=C2/SC(=S)N(Cc3ccccc3)C2=O)cc1O	0	8	20*	0	16
SMILES	aDG glyco act	ADAM10 inh	GRIN3A LBD mod	ADAM17 inh	FAS-TE inh
COc1cc(/C=C2\SC(=N)N(c3ccc(F)cc3)C2=O)ccc1O	0	-6	27*	0	-5
C#CCOCCOCCOCCNc1nc(N2CCN(C(=O)CCCCCCCCCCNC(=O)[C@@H](CCSC)n3cc(CCO)nn3)CC2)nc(N2CCN(C(=O)CCCCCCCCCCNC(=O)[C@H](CCSC)n3cc(CCO)nn3)CC2)n1	0	10	-5	-1	-6
Cc1ccc2c(C)c(C(=O)N(Cc3ccccc3)C3CCS(=O)(=O)C3)oc2c1 (configuration not stated)	0	9	0	3	20
Cc1ccc(C(=O)C2=C(O)C(=O)N(c3ncccn3)C2c2ccc(Cl)cc2)o1 (configuration not stated)	0	-15	13*	-9	10
CCc1ccccc1NC(=O)CN1CCN(C(=O)CN2C(=O)NC3(CCCCC3C)C2=O)CC1 (configuration not stated)	0	4	21*	-1	-9
O=C(Nc1cccc(O)c1)c1cccc(C(=O)Nc2cccc(O)c2)c1	0	-3	34*	-3	0
CC(=O)c1cccc(NC(=O)CCC(=O)c2ccc(F)cc2)c1	0	5	-4	2	1
COc1cc2c(=O)n(CCC(=O)NCC3CCCO3)c(=O)n(CC(=O)Nc3ccccc3C)c2cc1OC (configuration not stated)	0	-69	2	-24	-8
COc1ccc(-c2ccc(-c3noc(C)n3)c(OC)n2)cc1	0	-375	1	-106	-2
Cc1ccc2nc(SCC(=O)c3c[nH]c4ccccc34)[nH]c2c1	0	4	15*	0	-10
CCCn1c(C(=O)OC)cc2c1ccn2-c1ccc(F)cc1	0	-7	7	-2	19
CCN1CCN(c2ccc(S(=O)(=O)N3CCOCC3)cc2NC(=O)c2ccc(F)cc2Cl)CC1	0	-11	1	-6	-2
C[C@@H]1CN(c2nc3nonc3nc2N2CCSCC2)C[C@H](C)O1	0	0	-1	1	0
COCCCn1c(SCC(=O)Nc2nc3ccccc3s2)nnc1-c1ccoc1C	0	-5	-1	-2	2
Oc1ccc(-c2[nH]ncc2-c2ccc(Cl)cc2)c(O)c1	1	3	12*	7	-140
Cc1cccc(CNc2ncnc3ccc(-c4ccoc4)cc23)c1	1	-50	-5	-11	20
CCN(c1ccccc1)S(=O)(=O)c1cc(C(=O)Nc2cccc(Cl)c2)ccc1F	1	13	15*	7	37
CC1=NN(c2ccc(F)cc2)C(=O)C1C(c1cccc(O)c1)c1c(C)[nH]n(-c2ccc(F)cc2)c1=O (configuration not stated)	0	8	6	3	3
OCC(O)/C=N/Nc1nc(Nc2ccccc2)nc(Nc2ccccc2)n1 (configuration not stated)	0	-5	0	1	1
CC[C@@H]1C(c2ccc(F)cc2)=NN(c2ccc(Br)cc2)[C@H]1C(=O)N1CCOC1=O	0	-220	19*	-58	34
CN1CCC(NCCC(c2ccc(F)cc2)c2ccc(Cl)cc2)CC1 (configuration not stated)	0	1	x	-1	-7
O=C(O)c1cccc(-c2csc(C(O)(c3ccccc3)C(F)(F)F)n2)c1 (configuration not stated)	0	-8	x	-1	-3
O=C1N=c2ccccc2=C1c1sc(=S)n(CC2CCCO2)c1O (configuration not stated)	1	-1	15*	-6	-2
NS(=O)(=O)c1ccc(NC(=S)N2CCN(Cc3ccc(Cl)c(Cl)c3)CC2)cc1	0	2	25*	-2	-26
N=C1S/C(=C\c2ccccc2F)C(=O)N1c1ccc(F)cc1	0	0	11*	0	-3
